# Results filed as inconclusive are left out. Unmarked numbers belong to inactive results. Calls of active or inactive are those of the source. Calls follow the shape of the dose curve; as a rule, active = well fitted activation curve with a large enough effect in the repeat runs; inconclusive = weak or mixed curves; inactive = flat fitted curve, though single readings scatter.
# Test: A CellTox Green Cytotoxicity Assay to monitor cytotoxicity in HepG2 cells - 8 hour (AID 1224890); also: nearly all actives have a fitted effect of over 45% in size
# Conditions: CellTox Green fluorescence; series mostly up to 76.8 µM; cytotoxicity increase: at the top concentration
# Source text: National Center for Advancing Translational Sciences [NCATS]
# NIH Chemical Genomics Center [NCGC]
# U.S. Environmental Protection Agency [EPA]
# National Institutes of Environmental Health Sciences [NIEHS]
# National Toxicology Program [NTP]
# Cell-based models are critical for drug discovery. Determining the natural cytotoxic effects resulting from test compounds is an essential research activity. A CellTox Green Cytotoxicity Assay to monitor cytotoxicity in real time of continues cell culture during 40 hours of the compound treatment was used to screen Tox21 10K library compounds in HepG2 cells. CellTox Green Cytotoxicity Assay is a nonlytic, homogeneous, biofluorescent method to measure cytotoxicity in cell culture after experimental manipulation. The assay system uses a proprietary asymmetric cyanine dye that is excluded from viable cells but preferentially stains the dead cell's DNA. […] Viable cells produce no appreciable increases in fluorescence. Therefore, the fluorescence signal produced by the binding interaction with dead cell DNA is proportional to cytotoxicity.
# The mixture of HepG2 cell suspension and reagents were dispensed at 600cells/6 ul/well in 1536-well tissue culture treated black solid bottom plates using a Multidrop dispenser. After the assay plates were incubated at a 37 C/5% CO2 incubator for 5 hours, 23 nL of compounds dissolved in DMSO, positive and negative controls was transferred to the assay plate by a pintool work station. The plates were incubated at 37 C for 40 hours. The fluorescence intensity were measured at 0h, 8h, 16h, 24h, 32h and 40h time points using ViewLux plate reader during compound treatment.
# % is scaled to controls: 0 for no effect and ±100 for the full control effect; potency is read from the fitted curve at half-maximal effect.
Compound,cytotoxicity increase,Potency
O=C1Cc2cc(Cl)ccc2N1,-4.18% [at 35.3 µM],
CC(C)c1nc(CN(C)C(=O)N[C@H](C(=O)N[C@@H](Cc2ccccc2)C[C@H](O)[C@H](Cc2ccccc2)NC(=O)OCc2cncs2)C(C)C)cs1,13.7% [at 35.3 µM],
CN1C(=O)N(c2ccccc2Br)Cc2cnc(Nc3ccc4c(c3)OCC(CO)O4)nc21 (stereo not given),-17.7%,
NCCNCCO,-3.15%,
c1cc(N(CC2CO2)CC2CO2)ccc1Cc1ccc(N(CC2CO2)CC2CO2)cc1 (stereo not given),19%,
CCC=CC#N,0.502%,
O=Cc1c2ccccc2c(Cl)c2ccccc12,-2% [at 35.3 µM],
CC(C)(C)CC(=O)OCC(=O)[C@@]1(O)CC[C@H]2[C@@H]3CCC4=CC(=O)C=C[C@]4(C)[C@H]3[C@@H](O)C[C@@]21C,0.939% [at 35.3 µM],
CCCCCCCCOc1ccc(C(=O)O)cc1,-18.4%,
O=C(O)c1ccc(OCCCOc2ccc(C(=O)O)cc2)cc1,2.68% [at 35.3 µM],
O=C1C(=O)c2ccccc2C(O)=C1C1CCC(c2ccc(Cl)cc2)CC1 (stereo not given),0.816% [at 35.3 µM],
CC(=O)Nc1ccc(C)cc1C,0.239%,
Cc1cc(C)cc(N)c1,0.224%,
CC(C)C=O,-4.72%,
CCOC(=O)c1ccc(I)cc1,10%,
OC[C@H]1O[C@@H](n2cnc3c(=S)nc[nH]c32)[C@H](O)[C@@H]1O,-3.48% [at 35.3 µM],
Nc1nnc(-c2ccc([N+](=O)[O-])o2)o1,-9.16%,
CCN(CC)CCNC(=O)COc1ccc(OC)cc1,1.07% [at 35.3 µM],
O=c1[nH]ncc2ccccc12,-2.08%,
O=[N+]([O-])c1ccc(O/N=C/c2cc(Br)c(O)c(Br)c2)c([N+](=O)[O-])c1,8.04%,

Compound,cytotoxicity increase,Potency
Oc1cccc(O)c1O,-8.49%,
CCCCCCCCCCCCCCN(CCO)CCO,,54.9 µM (active)
CC1(C)[C@@H](OC(=O)CCC(=O)O)CC[C@]2(C)[C@H]3C(=O)C=C4[C@@H]5C[C@@](C)(C(=O)O)CC[C@]5(C)CC[C@@]4(C)[C@]3(C)CC[C@@H]12,-0.911% [at 35.3 µM],
CNC(=O)c1cnn(-c2nc(N)c3ncn([C@@H]4O[C@H](CO)[C@@H](O)[C@H]4O)c3n2)c1,0.714% [at 35.3 µM],
CCC(=O)C1CC(C(C)C)CC=C1C (stereo not given),1.7%,
Cc1cccc(N(C)C(=S)Oc2ccc3c(c2)CCC3)c1,-5.82% [at 35.3 µM],
C[C@@]12CCC[C@H]1[C@@H]1CC[C@H]3C[C@@H](O)CC[C@]3(C)[C@H]1CC2,-9.36% [at 35.3 µM],
O=C1c2ccccc2C(=O)c2c(O)c(O)cc(O)c21,0.884%,
CN1C[C@H](C(=O)N[C@]2(C)O[C@@]3(O)[C@@H]4CCCN4C(=O)[C@H](Cc4ccccc4)N3C2=O)C[C@@H]2c3cccc4[nH]cc(c34)C[C@H]21,9.85% [at 35.3 µM],
c1ccc(C[n+]2cccc3ccccc32)cc1,-3.57%,
CCCCCCCC/C=C\CCCCCCCCCCCC(=O)O,-4.2%,
CCCCC(CC)COP(=O)(O)O (stereo not given),3.37%,
CCCCCCCCCCC(=O)O,6.99%,
CC1=C(CC=O)C(C)(C)CCC1,-8.36%,
C=C(C)C(=O)OCCCCCCCCCCCCC,-0.0846%,
O=C(O)CCC(=O)C(=O)O,-1.56%,
COc1ccccc1N1CCN(CC(O)COc2cccc3ccccc23)CC1 (stereo not given),2.2% [at 35.3 µM],
Clc1cc(Cl)nc(Cl)n1,1.14%,
CC(C)(C)C(=O)C(=O)O,5.26%,
CC=C(Cl)Cl,6.32%,

# Source: PubChem BioAssay (Tox21)
